# Test results as given in PubChem BioAssay (NCATS).
# Inconclusive results are not listed. Entries that show only a call come without a potency. Activity calls are given as the source filed them. Calls follow the shape of the dose curve; as a rule, active = well fitted cell-killing curve with a large enough effect; inconclusive = small, poorly fitted or top-dose-only effect, or effect the other way; inactive = flat fitted curve, though single readings scatter.
# Tested on: SKOV3
# Assay: Primary qHTS to identify gynecologic anti-cancer compounds using libraries of approved drugs and bioactive compounds (AID 1345084); also: nearly all actives have a fitted effect of over 55% in size
# Settings: Gynecologic cancer cell panel viability, ATPlite luminescence, 48 h; series mostly up to 57.5 µM
# How it was run: (§1)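 Cell viability after 48 h drug treatment, ATPlite luminescence readout; five doses.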
SMILES,Potency,"activity change, negative = cytotoxicity"
COc1ccc(/C=C/C(N)=O)cc1OC,inactive,
CC(O)C/C=C/C=C/C(=O)OC1C=C2COC(=O)C2(O)C2(C)CCCC(C)(C)C12 (configuration not stated),inactive,
Cn1c2ccc(NC(=O)c3ccccc3)cc2c(=O)n2nc(C(=O)O)cc12,inactive,
COC1OC(OC)C(O)(CCC2(C)C(C)CCC3(C)C2CC(O)C(O)C32CO2)C1O (configuration not stated),inactive,
COc1ccc(CCc2nc3cc(-c4c(C)noc4C)ccc3n2C[C@H](C)N2CCOCC2)cc1Cl,inactive,
CC1=C2C(=O)C=C(CO[C@@H]3O[C@H](CO)[C@@H](O)[C@H](O)[C@H]3O)[C@@H]2[C@H]2OC(=O)[C@H](C)[C@@H]2[C@@H](O)C1,inactive,
Cc1nc(-c2cccnc2)sc1C(=O)Nc1ccccc1-c1cn2c(CN3CCOCC3)csc2n1,inactive,
Cc1occc(=O)c1O[C@@H]1O[C@H](CO[C@@H]2OC[C@](O)(CO)[C@H]2O)[C@@H](O)[C@H](O)[C@H]1O,inactive,
C=C1[C@H](OC(C)=O)[C@H]2[C@@H](OC(=O)c3ccccc3)[C@@H](C)C[C@]2(O)[C@@H](OC(C)=O)[C@H](C)/C=C/C(C)(C)C(=O)[C@H](OC(C)=O)[C@H]1OC(C)=O,inactive,
O=C(/C=C/c1ccc(O)cc1)O[C@H]1[C@H](OC2CCCCC2O)O[C@H](CO)[C@@H](O)[C@@H]1O (some centres not stated),inactive,
C=C1C(=O)O[C@@H]2/C=C(\C)CC/C=C(\C(=O)O[C@@H]3O[C@H](CO)[C@@H](O)[C@H](O)[C@H]3O)CC[C@@H]12,inactive,
C=C1CC[C@@]2(OC1)O[C@H]1CC3[C@@H]4CC=C5C[C@H](O[C@H]6OC[C@@H](O)C(O)[C@@H]6O[C@@H]6O[C@@H](C)[C@H](O)[C@@H](O[C@@H]7O[C@H](CO)[C@@H](O)[C@H](O)[C@H]7O)[C@H]6O)C[C@@H](O)[C@]5(C)C4CC[C@]3(C)[C@H]1[C@@H]2C (some centres not stated),,0.203% [at 11.6 µM] (inactive)
CC(C)(O)c1ccc2c(c1)C(=O)C[C@H]1[C@](C)(C(=O)O)CCC[C@]21C,inactive,
CN1CCCC1Cc1c[nH]c2ccc(CCS(=O)(=O)c3ccccc3)cc12 (configuration not stated),inactive,
CC1OC(OC2C(OC3C(O[C@H]4CC[C@@]5(C)C(CC[C@]6(C)C5C(=O)CC5=C7CC(C)(C)CC(O)[C@]7(C)CC[C@]56C)C4(C)C)OC(C(=O)O)C(O)C3O)OCC(O)C2O)C(O)C(O)C1O (some centres not stated),,29.3% [at 11.6 µM] (inactive)
CC1CC2OCC3(O)CCC(O)C(C14CC(c1ccoc1)OC4=O)C23CO (configuration not stated),inactive,
C/C=C1/[C@H](O[C@@H]2O[C@H](CO)[C@@H](O)[C@H](O)[C@H]2O)OC=C(C(=O)OC)[C@H]1CC(=O)OCCc1ccc(OC(=O)C[C@@H]2C(C(=O)OC)=CO[C@@H](O[C@@H]3O[C@H](CO)[C@@H](O)[C@H](O)[C@H]3O)/C2=C/C)cc1,,0% [at 11.6 µM] (inactive)
CC(C)=CCC[C@](C)(O[C@@H]1O[C@H](CO[C@@H]2OC[C@H](O)[C@H](O)[C@H]2O)[C@@H](O)[C@H](O)[C@H]1O)[C@H]1CC[C@]2(C)[C@@H]1[C@H](O)C[C@@H]1[C@@]3(C)CC[C@H](O[C@@H]4O[C@H](CO)[C@@H](O)[C@H](O)[C@H]4O[C@@H]4O[C@H](CO)[C@@H](O)[C@H](O)[C@H]4O)C(C)(C)[C@@H]3CC[C@]12C,inactive,
CC(C)[C@@H](C(=O)O)N1Cc2c(cc(O)c3c2O[C@]2(C3)[C@H](C)CCC3C(C)(C)[C@H](O)[C@H](O)C[C@@]32C)C1=O (some centres not stated),inactive,
COC1OC(O)C2(CCC3(O2)C(C)CC2OC(=O)C4(C)CCCC3(C)C24)C1O (configuration not stated),inactive,
CO[C@H]1c2cc(C(C)C)c(O)c(O)c2[C@@]23CCCC(C)(C)C2[C@@H]1OC3=O (some centres not stated),inactive,
COC(=O)C1(O)C(OC(C)=O)CCC2C3(CC(c4ccoc4)OC3=O)C(C)=CCC21C(=O)OC (configuration not stated),inactive,
CC(C)N(CCCNC(=O)Nc1ccc(C(C)(C)C)cc1)C[C@H]1O[C@@H](n2ccc3c(N)ncnc32)[C@H](O)[C@@H]1O,inactive,
CCN=C1N[C@@H]2[C@@H](O)[C@H](O)[C@@H](CO)O[C@@H]2S1,inactive,
CC1CC(O)/C=C/C(O)/C=C\C(=O)O1 (configuration not stated),inactive,
CC1(C)CC[C@]2(C(=O)O)CC[C@]3(C)C(=CCC4[C@@]5(C)CC[C@H](O)C(C)(C)C5CC[C@]43C)C2C1 (some centres not stated),inactive,
CC1CC(=O)C2C(O)(C1)CC(O)C13OC1c1c(O)cccc1C(=O)C23O (configuration not stated),inactive,
CCN(CCN(C)C)C(=O)CNCc1cc(C(N)=O)ccn1,inactive,

# Tested on: Tov-21-G
# Assay: as above
# Settings: Gynecologic cancer cell panel viability, ATPlite luminescence, 48 h; series mostly up to 57.5 µM
# How it was run: as §1
SMILES,Potency,"activity change, negative = cytotoxicity"
COc1ccc(N2CCN(CCCNC(=O)Cn3c(=O)c4cccn4c4c(C)ccnc43)CC2)cc1,inactive,
OC[C@@]1(O)CO[C@H](OC[C@H]2O[C@@H](OC(CCCCc3ccc(O)cc3)CCc3ccc(O)cc3)[C@H](O[C@H]3OC[C@](O)(CO)[C@H]3O)[C@@H](O)[C@@H]2O)[C@@H]1O (some centres not stated),inactive,
C=Cc1cc2oc(-c3ccc(O)c(F)c3)nc2cc1O,inactive,
C=C(C)C1CCC2(C(=O)OC3OC(COC4OC(CO)C(O)C(O)C4O)C(OC4OC(C)C(O)C(O)C4O)C(O)C3O)CCC3(C(=O)O)C(CCC4C5(C)CCC(=O)C(C)(C)C5CCC43C)C12 (configuration not stated),,0.715% [at 11.6 µM] (inactive)
CC(=O)OC12CC(C)C(OC(=O)c3ccccc3)C1/C=C(/C)C(OC(=O)c1ccccc1)CC(=O)C(C)(C)/C=C/C(C)C2=O (configuration not stated),inactive,
COC(=O)[C@]1(Cc2ccc(O)c(CC=C(C)C)c2)OC(=O)C(O)=C1c1ccc(O)cc1,inactive,
CC(=O)OCC1OC(O[C@H]2CC[C@@]3(C)C(CC[C@]4(C)C3CC=C3[C@@H]5CC(C)(C)CC[C@]5(C(=O)O)CC[C@]34C)[C@]2(C)CO)C(O)C(O)C1OC1OC(C)C(O)C(OC2OCC(O)C(O)C2O)C1O (some centres not stated),,6.07% [at 11.6 µM] (inactive)
COc1cc(/C=C/C(=O)O)ccc1O[C@@H]1O[C@H](CO)[C@@H](O)[C@H](O)[C@H]1O[C@@H]1OC[C@](O)(CO)[C@H]1O,inactive,
COc1cc(O)cc2c1C(=O)OC(C)CCCCCCC2 (configuration not stated),inactive,
C=CC(C)(CCC=C(C)C)O[C@@H]1O[C@H](CO)[C@@H](O)[C@H](O)[C@H]1O (some centres not stated),inactive,
COc1ccc(/C=C/C(N)=O)cc1OC,inactive,
CC(O)C/C=C/C=C/C(=O)OC1C=C2COC(=O)C2(O)C2(C)CCCC(C)(C)C12 (configuration not stated),inactive,
Cn1c2ccc(NC(=O)c3ccccc3)cc2c(=O)n2nc(C(=O)O)cc12,inactive,
COC1OC(OC)C(O)(CCC2(C)C(C)CCC3(C)C2CC(O)C(O)C32CO2)C1O (configuration not stated),inactive,
COc1ccc(CCc2nc3cc(-c4c(C)noc4C)ccc3n2C[C@H](C)N2CCOCC2)cc1Cl,inactive,
CC1=C2C(=O)C=C(CO[C@@H]3O[C@H](CO)[C@@H](O)[C@H](O)[C@H]3O)[C@@H]2[C@H]2OC(=O)[C@H](C)[C@@H]2[C@@H](O)C1,inactive,
Cc1nc(-c2cccnc2)sc1C(=O)Nc1ccccc1-c1cn2c(CN3CCOCC3)csc2n1,inactive,
Cc1occc(=O)c1O[C@@H]1O[C@H](CO[C@@H]2OC[C@](O)(CO)[C@H]2O)[C@@H](O)[C@H](O)[C@H]1O,inactive,
C=C1[C@H](OC(C)=O)[C@H]2[C@@H](OC(=O)c3ccccc3)[C@@H](C)C[C@]2(O)[C@@H](OC(C)=O)[C@H](C)/C=C/C(C)(C)C(=O)[C@H](OC(C)=O)[C@H]1OC(C)=O,inactive,
O=C(/C=C/c1ccc(O)cc1)O[C@H]1[C@H](OC2CCCCC2O)O[C@H](CO)[C@@H](O)[C@@H]1O (some centres not stated),inactive,
C=C1C(=O)O[C@@H]2/C=C(\C)CC/C=C(\C(=O)O[C@@H]3O[C@H](CO)[C@@H](O)[C@H](O)[C@H]3O)CC[C@@H]12,inactive,
C=C1CC[C@@]2(OC1)O[C@H]1CC3[C@@H]4CC=C5C[C@H](O[C@H]6OC[C@@H](O)C(O)[C@@H]6O[C@@H]6O[C@@H](C)[C@H](O)[C@@H](O[C@@H]7O[C@H](CO)[C@@H](O)[C@H](O)[C@H]7O)[C@H]6O)C[C@@H](O)[C@]5(C)C4CC[C@]3(C)[C@H]1[C@@H]2C (some centres not stated),,7.35% [at 11.6 µM] (inactive)
CC(C)(O)c1ccc2c(c1)C(=O)C[C@H]1[C@](C)(C(=O)O)CCC[C@]21C,inactive,
CN1CCCC1Cc1c[nH]c2ccc(CCS(=O)(=O)c3ccccc3)cc12 (configuration not stated),inactive,
CC1OC(OC2C(OC3C(O[C@H]4CC[C@@]5(C)C(CC[C@]6(C)C5C(=O)CC5=C7CC(C)(C)CC(O)[C@]7(C)CC[C@]56C)C4(C)C)OC(C(=O)O)C(O)C3O)OCC(O)C2O)C(O)C(O)C1O (some centres not stated),,4.68% [at 11.6 µM] (inactive)
CC1CC2OCC3(O)CCC(O)C(C14CC(c1ccoc1)OC4=O)C23CO (configuration not stated),inactive,
C/C=C1/[C@H](O[C@@H]2O[C@H](CO)[C@@H](O)[C@H](O)[C@H]2O)OC=C(C(=O)OC)[C@H]1CC(=O)OCCc1ccc(OC(=O)C[C@@H]2C(C(=O)OC)=CO[C@@H](O[C@@H]3O[C@H](CO)[C@@H](O)[C@H](O)[C@H]3O)/C2=C/C)cc1,,4.28% [at 11.6 µM] (inactive)
CC(C)=CCC[C@](C)(O[C@@H]1O[C@H](CO[C@@H]2OC[C@H](O)[C@H](O)[C@H]2O)[C@@H](O)[C@H](O)[C@H]1O)[C@H]1CC[C@]2(C)[C@@H]1[C@H](O)C[C@@H]1[C@@]3(C)CC[C@H](O[C@@H]4O[C@H](CO)[C@@H](O)[C@H](O)[C@H]4O[C@@H]4O[C@H](CO)[C@@H](O)[C@H](O)[C@H]4O)C(C)(C)[C@@H]3CC[C@]12C,inactive,
CC(C)[C@@H](C(=O)O)N1Cc2c(cc(O)c3c2O[C@]2(C3)[C@H](C)CCC3C(C)(C)[C@H](O)[C@H](O)C[C@@]32C)C1=O (some centres not stated),inactive,
